In PubChem BioAssay (NCATS):
A number with no mark means an inactive call. Records with an inconclusive call do not appear. Where a call stands in place of a potency, no number is given. The source made the active and inactive calls. Calls follow the shape of the dose curve; as a rule, active = well fitted curve in the direction sought with a large enough effect; inconclusive = small, poorly fitted or top-dose-only effect, or another doubt; inactive = no such curve, though single readings can be large; an effect the other way counts as inactive or inconclusive.

Assays:
[1] = UWB1.289 Cancer Cell Toxicity qHTS against the NCATS CANVASS Library (AID 1347347); also: nearly all actives have a fitted effect of over 60% in size; also: potency is read from the fitted curve at half-maximal effect; as to activity change, negative = cytotoxicity: series mostly up to about 38 µM
Summary of the method: (§1)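 Step one: seed 1000 cells per well. Step two: incubate 4 h. Step three: add test compounds in 11 concentrations. Step four: culture 72 h, then add CellTiter-Glo and record luminescence after 15min.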

[2] = OV-SAHO Cancer Cell Toxicity qHTS against the NCATS CANVASS Library (AID 1347348); also: nearly all actives have a fitted effect of over 55% in size; also: potency is read from the fitted curve at half-maximal effect; as to activity change, negative = cytotoxicity: series mostly up to about 38 µM
Summary of the method: as §1

[3] = Panc-1005 Cancer Cell Toxicity qHTS against the NCATS CANVASS Library (AID 1347349); also: nearly all actives have a fitted effect of over 60% in size; also: potency is read from the fitted curve at half-maximal effect; as to activity change, negative = cytotoxicity: series mostly up to about 38 µM
Summary of the method: as §1

[4] = SW1088 Cancer Cell Toxicity qHTS against the NCATS CANVASS Library (AID 1347350); also: nearly all actives have a fitted effect of over 75% in size; also: potency is read from the fitted curve at half-maximal effect; as to activity change, negative = cytotoxicity: series mostly up to about 38 µM
Summary of the method: as §1

[5] = U-118MG Cancer Cell Toxicity qHTS against the NCATS CANVASS Library (AID 1347351); also: potency is read from the fitted curve at half-maximal effect; as to activity change, negative = cytotoxicity: series mostly up to about 38 µM
Summary of the method: as §1

[6] = A2780 Cisplatin Sensitive Ovarian Cancer Cell Toxicity qHTS against the NCATS CANVASS Library (AID 1347353); also: nearly all actives have a fitted effect of over 60% in size; also: potency is read from the fitted curve at half-maximal effect
Summary of the method: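 Cisplatin-sensitive A2780 ovarian cells (750/well) received compound in 11 concentrations, and were incubated 72 h at 37 °C. ATP content was measured by ATPLite luminescence; bortezomib served as control.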

[7] = HEK293 24hr Apoptosis Induction qHTS against the NCATS CANVASS Library (AID 1347359)
Summary of the method: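 HEK293 cells, 500 per well, exposed to an 11-point compound series for 24 hours at 37 degrees C. Caspase 3/7 activity read by Caspase-Glo luminescence (DEVD substrate) after 15 min at room temperature.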

[8] = target: Luciferin 4-monooxygenase (Photinus pyralis) (UniProt P08659); test: Firefly luciferase counterscreen qHTS: Assay Interference Panel against the NCATS CANVASS Library (AID 1347363); also: series mostly up to about 57 µM
Sequence of Luciferin 4-monooxygenase (Photinus pyralis) (P08659 whole entry, looked up): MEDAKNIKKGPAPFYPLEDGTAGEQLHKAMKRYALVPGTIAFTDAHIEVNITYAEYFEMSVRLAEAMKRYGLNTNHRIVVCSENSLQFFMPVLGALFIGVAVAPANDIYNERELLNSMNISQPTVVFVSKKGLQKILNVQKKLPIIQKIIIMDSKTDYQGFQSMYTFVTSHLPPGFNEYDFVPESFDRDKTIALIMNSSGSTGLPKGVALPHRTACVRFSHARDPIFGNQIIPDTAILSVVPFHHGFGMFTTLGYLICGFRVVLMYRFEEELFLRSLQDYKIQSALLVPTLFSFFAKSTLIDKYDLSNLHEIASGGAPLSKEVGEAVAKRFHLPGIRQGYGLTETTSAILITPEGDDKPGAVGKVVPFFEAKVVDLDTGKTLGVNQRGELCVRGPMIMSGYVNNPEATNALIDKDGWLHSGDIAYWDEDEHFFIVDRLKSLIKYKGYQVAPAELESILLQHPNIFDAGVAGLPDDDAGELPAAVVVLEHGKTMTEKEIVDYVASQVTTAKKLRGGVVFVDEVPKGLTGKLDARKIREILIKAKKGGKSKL
Summary of the method: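 Purified P. pyralis luciferase (0.04 ug/mL, 4x reagent) added to Tris-acetate buffer with 0.013 mM D-luciferin, 0.013 mM ATP and 13.3 mM Mg-acetate; compounds preincubated 15 min, then luminescence read after 5 min, RT.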

[9] = KB-8-5-11 Cancer Cell Toxicity qHTS against the NCATS CANVASS Library (AID 1347364); also: nearly all actives have a fitted effect of over 75% in size; also: potency is read from the fitted curve at half-maximal effect
Summary of the method: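 Viability read as CellTiter-Glo luminescence after 72 h at 37 °C, 5% CO2. 11-point compound series on 500 KB-8-5-11 cells/well in DMEM/10% FBS. Follow-up plating included 1 uM tariquidar in the medium.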

[10] = qHTS for Hypoxia signaling pathway (HIF-1) antagonists against the NCATS CANVASS Library (AID 1347374); also: nearly all actives have a fitted effect of over 60% in size; also: potency is read from the fitted curve at half-maximal effect;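 as to activity change, negative = inhibition: HRE-bla ME-180 cells stimulated with cobalt chloride to stabilize HIF-1alpha; series mostly up to about 38 µM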
Summary of the method: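 Antagonism scored as loss of CoCl2-driven (60 uM stock added) HRE beta-lactamase signal, read by CCF4 FRET at 460/530 nm. Compounds were tested in an 11-point series on ME-180 reporter cells for 17 hrs at 37C, with parallel CellTiter-Glo cytotoxicity.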

[11] = qHTS for Hypoxia signaling pathway (HIF-1) agonists against the NCATS CANVASS Library (AID 1347375)
Summary of the method: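 Beta-lactamase reporter under HRE control in ME-180 cells; compounds (11-point qHTS series) added after 5 hrs plating, then 17 hrs at 37C. FRET substrate read after 2 hr; same-well CellTiter-Glo luminescence gave viability and normalization.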

[12] = DH5-alpha competent E. coli microbial cell viability qHTS against the NCATS CANVASS Library (AID 1347377); details: outcome: dose series up to 46.1 µM unless noted
Summary of the method: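 Bacterial viability as ATP-dependent luminescence (BacTiter-Glo), read after overnight 37 °C exposure of DH5-alpha competent E. coli to compounds in 11-point titration.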

[13] = Cytotoxicity qHTS for assessment of Hepg2 cells membrane integrity screened against the NCATS CANVASS Library (AID 1347387)
Summary of the method: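 Membrane damage quantified as fluorescent LDH-release signal (ex 560, em 590 nm) in HepG2 cells treated 5 hr at 37C. qHTS format, 11 concentrations spanning 0.59 nM - 46 uM final, cells plated at 2000 per well the night before.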

[14] = qHTS for activators of dead-cell proteases activity screened against the NCATS CANVASS Library (AID 1347392);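 also: luminescence from protease leaking out of membrane-damaged cells cleaving impermeant substrate; rising signal means more cytotoxicity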; also: potency is read from the fitted curve at half-maximal effect
Summary of the method: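 HepG2, 2000 cells/well, 18 h attach; cpd 11-pt, 5 h 37C 5% CO2; CytoTox-Glo (AAF-aminoluciferin) 15 min RT; luminescence read.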

[15] = OV-KATE Cancer Cell Toxicity qHTS against the NCATS CANVASS Library (AID 1347345)
Summary of the method: as §1

[16] = HPAF-II Cancer Cell Toxicity qHTS against the NCATS CANVASS Library (AID 1347346); also: nearly all actives have a fitted effect of over 55% in size; also: potency is read from the fitted curve at half-maximal effect; as to activity change, negative = cytotoxicity: series mostly up to about 38 µM
Summary of the method: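 Cytotoxicity read-out was CellTiter-Glo luminescence after 72 h at 37 degrees C exposure of HPAF-II cells (1000/well) to compounds in an 11-point titration.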

[17] = test system: NAD(P)H diaphorase (Clostridium kluyveri); test: Diaphorse counterscreen qHTS: Assay Interference Panel against the NCATS CANVASS Library (AID 1347362)
Summary of the method: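 Clostridium kluyveri diaphorase in PBS + 0.01% Tween-20 preincubated 15 min with compounds. Resazurin and NADH then added for 5 min at room temperature in the dark; resorufin fluorescence read (ex 525, em 598).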

[18] = target: Nuclear receptor subfamily 1 group I member 3 (Homo sapiens) (UniProt Q14994); test: qHTS for Constitutive Androstane Receptor (CAR) Antagonist screened against the NCATS CANVASS Library (AID 1347372); also: potency is read from the fitted curve at half-maximal effect;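 as to activity change, negative = inhibition: cells stimulated with 50 nM CITCO agonist so inhibition reflects antagonism; luciferase from CYP2B6 promoter reporter driven by hCAR in HepG2 cells; series mostly up to about 46 µM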
Sequence of Nuclear receptor subfamily 1 group I member 3 (Homo sapiens) (Q14994 whole entry, looked up): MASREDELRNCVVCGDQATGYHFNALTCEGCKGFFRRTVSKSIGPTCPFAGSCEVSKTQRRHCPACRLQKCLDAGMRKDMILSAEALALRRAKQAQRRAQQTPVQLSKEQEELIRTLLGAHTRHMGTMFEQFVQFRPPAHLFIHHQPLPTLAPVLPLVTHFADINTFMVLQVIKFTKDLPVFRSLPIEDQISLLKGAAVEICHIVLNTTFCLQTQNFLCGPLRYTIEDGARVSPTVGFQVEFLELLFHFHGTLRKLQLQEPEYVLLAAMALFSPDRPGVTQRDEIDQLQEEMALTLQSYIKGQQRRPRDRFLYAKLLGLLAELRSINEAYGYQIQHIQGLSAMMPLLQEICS
Summary of the method: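 Luminescence readout (ONE-Glo, 30 min RT) of CYP2B6-2.2kb reporter in HepG2-hCAR cells after 24hr, 37C treatment with compound against 50 nM CITCO; CellTiter-Fluor viability read beforehand.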

[19] = qHTS for activators of Nrf2/ARE signaling pathway screened against the NCATS CANVASS Library (AID 1347391); also: nearly all actives have a fitted effect of over 60% in size; also: potency is read from the fitted curve at half-maximal effect
Summary of the method: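 Eleven-point qHTS, 16 h treatment of HepG2 cells carrying an ARE-driven beta-lactamase reporter; CCF4 ratio read (405 nm excitation, 460 and 530 nm emission), with CellTiter-Glo ATP luminescence for viability.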

[20] = qHTS for inhibitors of ER calcium dysfunction: SERCaMP assay screened against the NCATS CANVASS Library (AID 1347393); also: nearly all actives have a fitted effect of over 40% in size; also: potency is read from the fitted curve at half-maximal effect;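 as to activity change, negative = inhibition: series mostly up to about 77 µM; lower secreted reporter signal means inhibitor of ER calcium depletion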
Summary of the method: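 SH-SY5Y GLuc-SERCaMP, 1000 cells/well, 4 h attach; cpd 16 h, 37C/5% CO2; thapsigargin (added as 6x 600 nM) 4 h; coelenterazine; luminescence. Reduced reporter release = ER Ca stabilization.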

CCCc1c2c([nH]c(=O)c1C)C(=O)c1[nH]c(=O)c(C)c(CCC)c1C2=O
Potency [1]: 7.47 µM (active)
Potency [2]: 11.8 µM (active)
Potency [3]: 10.6 µM (active)
Potency [4]: 8.41 µM (active)
Potency [5]: inactive
Potency [6]: 14.8 µM (active)
Potency [7]: inactive
Potency [8]: inactive
Potency [9]: inactive
Potency [10]: 9.41 µM (active)
outcome [11]: inactive
outcome [12]: inactive
outcome [13]: inactive
Potency [14]: inactive

COC(=O)[C@@]12Oc3cccc(O)c3C(O)=C1C(=O)C[C@H](C)[C@H]2O
Potency [15]: inactive
Potency [16]: inactive
Potency [1]: inactive
Potency [2]: inactive
Potency [3]: inactive
Potency [4]: inactive
Potency [5]: inactive
Potency [6]: inactive
Potency [7]: inactive
Potency [17]: inactive
Potency [8]: inactive
Potency [9]: inactive
Potency [18]: inactive
outcome [11]: inactive
outcome [13]: inactive

CO/C=C/C(=O)c1cc2cnc3c(N)cc(=NC(=O)C(C)C)c([nH]1)c23
Potency [2]: 0.0375 µM (active)
Potency [6]: 0.0296 µM (active)
Potency [7]: inactive
Potency [17]: inactive
Potency [9]: 0.296 µM (active)
Potency [10]: 0.0334 µM (active)
outcome [12]: inactive
Potency [19]: inactive
Potency [14]: 23.4 µM (active)
Potency [20]: inactive

CCC(=O)N[C@@H](C[C@H](C)C(Cl)(Cl)Cl)C(=O)N1C(=O)C=C(OC)[C@@H]1C[C@H](C)CCl
Potency [16]: 16.8 µM (active)
Potency [4]: 16.8 µM (active)
Potency [7]: inactive
Potency [8]: inactive
Potency [9]: inactive
outcome [13]: inactive
Potency [19]: inactive

COC(=O)C1=C[C@]23C[C@@H](C)CC[C@@H]2[C@@]2(C)CC[C@@H](C(C)C)[C@@](O)(O3)[C@@H]12
Potency [16]: 18.8 µM (active)
Potency [3]: inactive
Potency [5]: inactive
Potency [17]: inactive
Potency [9]: 18.7 µM (active)
Potency [18]: inactive
Potency [10]: inactive
outcome [11]: inactive
outcome [13]: inactive
Potency [14]: inactive
Potency [20]: 34.3 µM (active)

CC(CCC[C@]1(C)C(=O)C=C[C@@]23C[C@]4(C)O[C@@H](C[C@@H]4[C@H]2O)C31)C(=O)O (some centres not stated)
Potency [15]: inactive
Potency [16]: inactive
Potency [1]: inactive
Potency [2]: inactive
Potency [3]: inactive
Potency [4]: inactive
Potency [5]: inactive
Potency [6]: inactive
Potency [7]: inactive
Potency [8]: inactive
Potency [9]: inactive
Potency [18]: inactive
Potency [10]: inactive
outcome [11]: inactive
outcome [12]: inactive
outcome [13]: inactive
Potency [19]: inactive
Potency [14]: inactive
Potency [20]: inactive

Cc1cc(C)c(O)c(C(=O)CC2CC(=O)NC(=O)C2)c1
Potency [4]: inactive
Potency [6]: 4.69 µM (active)
Potency [7]: inactive
Potency [8]: inactive
Potency [9]: 7.43 µM (active)
Potency [18]: 14.8 µM (active)
Potency [10]: 7.47 µM (active)
outcome [12]: inactive
outcome [13]: inactive
Potency [14]: inactive

COc1ccc([C@@H]2CC(=O)c3c(cc(O)c(C/C=C(\C)CCC=C(C)C)c3O)O2)cc1
activity change, negative = cytotoxicity [16]: -11.2% [at 7.64 µM]
activity change, negative = cytotoxicity [2]: -12.7% [at 7.64 µM]
activity change, negative = cytotoxicity [3]: -16.1% [at 7.64 µM]
outcome [5]: inactive [at 7.64 µM]
activation [7]: 2.74% [at 9.19 µM]
activity change, negative = inhibition [8]: -12.4% [at 11.5 µM]
activity change, negative = inhibition [18]: 30.2% [at 9.19 µM]
activity change, negative = inhibition [10]: 8.62% [at 7.64 µM]
viability signal change, negative = cytotoxic [12]: 8.04% [at 9.19 µM]

COC(=O)c1cc2cc3c(c(O)c2c(=O)o1)OC1(CC3)CC2=C(O1)C(=O)c1c(O)c(OC)cc(OC)c1C2=O (configuration not stated)
Potency [16]: 18.8 µM (active)
Potency [3]: 21.1 µM (active)
Potency [4]: 13.3 µM (active)
Potency [5]: inactive
Potency [6]: 20.9 µM (active)
Potency [7]: inactive
Potency [8]: inactive
Potency [18]: inactive
Potency [10]: 14.9 µM (active)
outcome [12]: inactive
outcome [13]: inactive
Potency [19]: 10.5 µM (active)
Potency [20]: inactive

O=C(OC[C@H]1O[C@@H](OC(=O)c2cc(O)c(O)c(O)c2)[C@H](OC(=O)c2cc(O)c(O)c(O)c2)[C@@H](OC(=O)c2cc(O)c(O)c(O)c2)[C@@H]1OC(=O)c1cc(O)c(O)c(O)c1)c1cc(O)c(O)c(O)c1
Potency [1]: 18.8 µM (active)
Potency [3]: 8.41 µM (active)
Potency [6]: 8.33 µM (active)
Potency [14]: inactive

O=C1CC(c2ccc(O)cc2)Oc2cc(O)cc(O)c21 (configuration not stated)
Potency [15]: inactive
Potency [16]: inactive
Potency [1]: inactive
Potency [2]: inactive
Potency [3]: inactive
Potency [4]: inactive
Potency [5]: inactive
Potency [6]: inactive
Potency [7]: inactive
Potency [17]: inactive
Potency [9]: inactive
outcome [12]: inactive
Potency [19]: inactive
Potency [14]: inactive

CC[C@H](O)CCCCC[C@@H]1NC(=O)[C@H]2CCCCN2C(=O)[C@H]([C@H](C)CC)NC(=O)[C@H](Cc2cn(OC)c3ccccc23)NC1=O
Potency [16]: 3.75 µM (active)
Potency [3]: 18.8 µM (active)
Potency [5]: 13.3 µM (active)
Potency [6]: 23.5 µM (active)
Potency [7]: inactive
Potency [8]: inactive
Potency [9]: inactive
Potency [10]: inactive
outcome [11]: inactive
outcome [12]: inactive
outcome [13]: inactive
Potency [19]: inactive
Potency [20]: inactive

C/C(=C\[C@H](C)C(=O)/C=C/CC1CC(=O)NC(=O)C1)[C@@H]1OC(=O)/C=C/CC/C=C/C[C@@H](O)[C@@H]1C
Potency [16]: 2.98 µM (active)
Potency [1]: 2.98 µM (active)
Potency [2]: 2.11 µM (active)
Potency [4]: 16.8 µM (active)
Potency [6]: 1.18 µM (active)
Potency [7]: inactive
Potency [8]: inactive
Potency [18]: 18.6 µM (active)
Potency [10]: 1.33 µM (active)
outcome [12]: inactive
Potency [14]: inactive
Potency [20]: inactive

C/C(=C\[C@H](C)C(=O)CCCC1CC(=O)NC(=O)C1)[C@@H]1OC(=O)/C=C/CC/C=C/[C@H](O)[C@@H](O)[C@@H]1C
Potency [16]: 1.33 µM (active)
Potency [1]: 1.18 µM (active)
Potency [2]: 0.747 µM (active)
Potency [3]: 0.668 µM (active)
Potency [6]: 0.372 µM (active)
Potency [7]: inactive
Potency [8]: inactive
Potency [9]: inactive
Potency [18]: 3.31 µM (active)
Potency [10]: 0.374 µM (active)
outcome [11]: inactive
outcome [12]: inactive
outcome [13]: inactive
Potency [19]: inactive
Potency [14]: inactive
Potency [20]: inactive
